This passage reports inhibition results from PubChem BioAssay.

The structures appear in SMILES notation. Values without a mark were called inactive. The rule behind the calls is not given here. Where a SMILES comes first, the peptide text is derived from it. [ ]: non-standard residue; d: D form. The star is where a group is joined. ξ: configuration not given here. Piv = CC(C)(C)C(=O)*; ξNva = CCCC(N)C(=O)O

This test deals with Pantothenate synthetase (Mycobacterium tuberculosis (strain ATCC 25618 / H37Rv)) (UniProt P9WIL5). In words: Coupled enzyme confirmation of inhibitors against recombinant Mtb PanC (AID 375).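 Note: 0% = full reaction with vehicle and 100% = no enzyme background.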 To be noted: coupled enzyme assay; at 10 µM, hits give high values.
Chain of Pantothenate synthetase (Mycobacterium tuberculosis (strain ATCC 25618 / H37Rv)) (P9WIL5 whole entry, looked up): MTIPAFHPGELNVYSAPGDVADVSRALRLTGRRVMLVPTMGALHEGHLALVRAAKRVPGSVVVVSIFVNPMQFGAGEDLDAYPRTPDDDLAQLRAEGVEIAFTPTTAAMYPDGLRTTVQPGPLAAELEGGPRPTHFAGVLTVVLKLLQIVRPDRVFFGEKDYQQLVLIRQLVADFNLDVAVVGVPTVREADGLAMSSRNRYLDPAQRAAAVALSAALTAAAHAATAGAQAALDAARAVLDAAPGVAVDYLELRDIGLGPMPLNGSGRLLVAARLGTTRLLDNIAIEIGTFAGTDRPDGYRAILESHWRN
The term inhibition denotes how much of the control response was suppressed. With `CC1(C)CC(=O)C2=C(C1)N(Cc1ccco1)C(=O)C2(NC(=O)C1CCCCC1)C(F)(F)F` (stereo not given), the inhibition was 4%. Turning to `CCCC(NC(=O)CNC(=O)C(C)(C)C)C(=O)O` (stereo not drawn) (Piv-Gly-[ξNva]-OH), the inhibition was 0%. Regarding `CCN1CCCC1CNC(=O)c1cc2c(=O)n(C)c3ccccc3c2n1C` (stereo not given), the inhibition was 0%. Regarding `COC(=O)c1ccccc1NC(=O)c1cc(-c2ccc(OC)c(OC)c2)on1`, the inhibition was 0%. As for `COc1ccc2cc(C#N)c(N3CCN(Cc4nnnn4CCC(C)C)CC3)nc2c1`, the figure is 8%; as for `COCCn1c(SCC(=O)c2ccccc2)nc2c(c1=O)SC(C)C2` (stereo not given), 0%. On to `CCOc1ccc(N(CC(=O)NC2CCCC(C)C2C)S(=O)(=O)c2c(C)noc2C)cc1` (stereo not given), for which the inhibition is 2%.

Regarding `O=C(OCC(=O)N1CCc2ccccc21)C1=COCCO1`, the inhibition was 0%. As for `CCC1CCCCN1CCNS(=O)(=O)c1ccc2c(c1)oc(=O)n2C` (stereo not given), the inhibition was 1%. Next, `COc1ccc(S(=O)(=O)N2CCCC(C(=O)NCc3ccccn3)C2)cc1` (stereo not given): 7%; `CC(C(=O)N1CCOCC1)N1c2cccc3cccc(c23)S1(=O)=O` (stereo not given): 8%. For `COc1ccc(N2CCN(c3ccc(N)cc3C#N)CC2)cc1`, the inhibition is 7%.

As for `Cc1c(C(=O)NCc2ccoc2)oc2ccc3c(c12)C(=O)CC(C)(C)O3`, the inhibition is 2%. In the case of `CCOC(=O)c1c(NC(=O)c2ccn(CC)n2)sc2c1CCCC2`, the inhibition was 3%. Turning to `CC(OC(=O)c1ccco1)C(=O)NCc1cccs1` (stereo not given), the inhibition is 0%. Next, `Cc1nnc(SCC(=O)NCCN2C(=O)CSC2=O)s1`: 7%; `COc1cc(=O)[nH]c(SCc2c(F)c(F)c(F)c(F)c2F)n1`: 2%. As for `Cn1cccc1Cc1nnc(SCC(=O)NCc2ccc(F)cc2)n1-c1ccc(F)cc1`, the figure is 2%; as for `O=C(Nc1ncc(Br)s1)C1CCCN1S(=O)(=O)c1cccc2cccnc12` (stereo not given), 0%; as for `O=C(NCCCN1CCOCC1)c1ccc(CS(=O)(=O)c2c(Cl)cccc2Cl)o1`, 0%.

On to `Cc1cc(-c2ccc(F)cc2)nc2cc(C(N)=O)nn12`, for which the inhibition is 0%. With `CC(C)C1N=C2c3ccccc3N=C(SCc3cc(=O)n4ccccc4n3)N2C1=O` (stereo not given), the inhibition was 6%. `COC(=O)c1ccccc1NC(=O)CSc1nnc(-c2ccncc2)o1`: the inhibition is 0%. As to `COc1ccccc1C(=O)N1CCN(C(=O)c2ccncc2)CC1`, the inhibition was 0%. `CCN1CCN(c2nc3c(C)cccn3c(=O)c2/C=C(\C#N)S(=O)(=O)c2ccccc2)CC1`: the inhibition was 0%. In the case of `CC1CN(c2c3c(nc4ncnn24)CCCC3)CC(C)O1` (stereo not given), the inhibition was 2%. In the case of `COC(=O)c1cccc(S(=O)(=O)N2CCC(C)CC2)c1`, the inhibition is 3%.

`Cc1ccc(C)c(NC(=O)C2CCC(C)(C(=O)O)C2(C)C)c1` (stereo not given): the inhibition is 0%. With `CC(NCCC(c1ccccc1)c1ccccc1)c1ccccc1` (stereo not given), the inhibition was 0%. Turning to `COC(=O)Cn1c(CN2CCN(c3ccccc3F)CC2)nc2c1c(=O)n(C)c(=O)n2C`, the inhibition is 0%. As for `CC1(C)CC(=O)c2sc(NS(C)(=O)=O)nc2C1`, the inhibition was 0%.

As for `O=C(OCC(=O)c1ccccc1Br)c1ccccn1`, the inhibition was 3%. Consider `Cc1ccc2oc(=O)c3cnn(CC(=O)N4CCCc5ccccc54)c3c2c1`, for which the inhibition is 1%. Consider `Cc1ccc(Cc2c(C)nc3c(C(=O)O)cnn3c2C)cc1`, for which the inhibition is 4%. As for `CN(C)S(=O)(=O)N1CCN(C(=O)N(c2ccccc2)c2ccccc2)CC1`, the figure is 0%; as for `Cc1ccc(C2Nc3ccccc3-c3nc4ccccc4n32)o1` (stereo not given), 0%. For `O=C(NC1CCCCC1)c1cc2nc(-c3ccco3)cc(C(F)(F)F)n2n1`, the inhibition is 0%. As for `CC(C)COc1ccc(C(=O)OCCN2CCOCC2)cc1`, the inhibition was 1%. Take `Cc1cc(C(=O)N2CCN(C/C=C/c3ccccc3)CC2)no1`: the inhibition was 0%.

With `CCOC(=O)C1=C(N)c2ccccc2CC1C(C)C` (stereo not given), the inhibition was 0%.
